High-throughput results as filed in PubChem.
HP1b chromo inh = blocks HP1-beta chromodomain binding to methylated histone tails | AlphaScreen HP1-beta / biotin-H3K9me3 peptide binding | AID 540317 | Potency, µM (top dose mostly 114 µM), inactives show at the top dose activity change, negative = inhibition, most hits filed as inhibitors | 390,000 compounds, 0.56% hits | P83916; note: nearly all actives have a fitted effect of over 70% in size
Target sequence (P83916 whole entry, looked up): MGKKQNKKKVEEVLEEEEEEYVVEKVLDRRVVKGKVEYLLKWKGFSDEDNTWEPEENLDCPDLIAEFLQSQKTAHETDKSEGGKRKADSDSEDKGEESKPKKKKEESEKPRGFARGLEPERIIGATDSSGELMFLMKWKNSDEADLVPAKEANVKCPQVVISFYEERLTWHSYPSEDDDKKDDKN
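AlphaScreen: HP1-beta (50 nM) preformed 30 min with biotin-H3(1-18)K9me3 peptide (50 nM) in PBS pH 7.4, 0.01% Tween-20. Compound added for 30 min at RT, then streptavidin donor/nickel chelate acceptor beads (10 ug/mL) for 30 min.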
G9a inh = blocks human histone lysine methyltransferase G9a; AID 504332; Q96KQ7; Potency, µM (top dose mostly 102 µM), for inactives: at the top dose activity, negative = inhibition, actives largely listed as inhibitors; 350,000 compounds, 8.8% hits; G9a H3K9 monomethylation, AlphaScreen, 2 h; note: % is set by controls: 0 for no effect and ±100 for the full control effect; nearly all actives have a fitted effect of over 75% in size
Target sequence (Q96KQ7 913-1193 limits assumed): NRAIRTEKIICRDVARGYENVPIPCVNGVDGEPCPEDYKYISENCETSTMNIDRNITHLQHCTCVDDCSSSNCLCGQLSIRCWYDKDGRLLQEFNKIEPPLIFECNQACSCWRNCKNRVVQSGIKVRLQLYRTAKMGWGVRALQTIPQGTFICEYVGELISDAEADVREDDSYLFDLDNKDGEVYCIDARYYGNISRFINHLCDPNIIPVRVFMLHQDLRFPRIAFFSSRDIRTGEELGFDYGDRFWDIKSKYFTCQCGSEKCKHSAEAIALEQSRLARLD
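Enzyme 20 nM + cpd, 15 min RT; add b-H3K9 pep 500 nM / SAM 20 uM; 2 h RT; anti-H3K9me1 Ab 0.5 ug/mL + SA donor / anti-rabbit acceptor beads 20 ug/mL each, 10 min; AlphaScreen read.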
JMJD2A Tudor inh = inhibitors of human JMJD2A Tudor domain; O75164; AlphaScreen JMJD2A-Tudor / H3K4me3 peptide binding; Potency, µM (doses to about 114 µM), without a hit: at the highest dose activity change, negative = inhibition, usual class: inhibitors; 390,000 compounds, 4.4% hits; AID 504339; note: % is set by controls: 0 for no effect and ±100 for the full control effect; nearly all actives have a fitted effect of over 50% in size
BAZ2B block = blocks human BAZ2B; Q9UIF8; AlphaScreen BAZ2B-H3K14Ac peptide displacement; Potency, µM (series often up to 114 µM), for the others: at the highest dose activity change, negative = inhibition, usual class: inhibitors; 360,000 compounds, 4.4% hits; AID 504333; note: % is set by controls: 0 for no effect and ±100 for the full control effect; nearly all actives have a fitted effect of over 60% in size
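Multi-concentration screen (max 110 uM) measuring displacement of acetylated histone H3 peptide from BAZ2B by AlphaScreen, using 50 nM protein, 50 nM peptide and 10 ug/mL streptavidin donor plus Ni-chelate acceptor beads.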
L3MBTL1 inh = L3MBTL1 (human) inhibition; AlphaScreen L3MBTL1–H3K9me1 peptide binding; Q9Y468; 230,000 compounds, 0.66% hits; Potency, µM (top dose mostly 57.1 µM), for inactives: top-dose activity, negative = inhibition, actives largely listed as inhibitors; note: % is set by controls: 0 for no effect and ±100 for the full control effect; nearly all actives have a fitted effect of over 60% in size
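L3MBTL1 (50 nM) pre-complexed 30 min with biotinylated H3(1-15)K9me1 peptide (75 nM), then compounds added for 30 min at room temperature; AlphaScreen streptavidin donor/nickel chelate acceptor beads (10 ug/mL final) read after 30 min dark incubation.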
* hit, by the source's call; ? = inconclusive; nt = no result shown; ! = not active in a repeat; [ ] = another dose, or the depositor's remark. Sampled rows, rich in hits. Any-hit rate of the full collection: about 11%. Calls come from the whole dose curve; as a rule, active = well fitted inhibition curve with a large enough effect; inconclusive = small, poorly fitted or top-dose-only effect; inactive = no such curve, though single readings can be large or run the other way. Potency is the fitted concentration of half-maximal effect.

SMILES	HP1b chromo inh	G9a inh	JMJD2A Tudor inh	BAZ2B block	L3MBTL1 inh
O=C(Nc1ccc(Cl)cc1)C1C2C=CC3(O2)C1C(=O)N(CCN1CCCCC1)C3C(=O)NC1CCCCC1 (stereo unspecified)	-3.5%	-20.8%	-14.3%	0.1%	nt
NC12CC3CC(CC(C3)C1)C2	74.2%	1.78µM*!	-1.4%	7.0%	-4.7%
Cc1ccc(Nc2nnc(SC/C(O)=C(\C#N)c3nc4ccccc4[nH]3)s2)c(C)c1	1.6%	7.08µM*	-31.5%	5.0%	-4.6%
COC(=O)c1ccc(NC(=O)CSCC(=O)OCC(=O)c2ccc(Br)cc2)cc1	55.8%	10µM*	-7.6%[57.1 µM]	-4.2%	nt
COc1ccc(CNC(=O)C2CC=CCC2C(=O)O)cc1OC (stereo unspecified)	14.7%	23.5%[59 µM]	-1.5%	16.6%	5.8%
COC(=O)c1ccccc1NC(=O)CNCCc1ccc(OC)c(OC)c1	-34.4%	7.94µM*	25.1µM*	20µM*	nt
COc1ccccc1CN1CCNC(=O)C1CC(=O)NCCCN1CCCC1=O (stereo unspecified)	26.7%	70.8µM*	-2.2%	-6.5%[57.1 µM]	nt
Cc1ccc(-c2cnc(SCC(=O)N3CCCc4ccccc43)n2C)cc1	?	11.2µM*	?	28.2µM*	?
C/C(CC(=O)Nc1ccc(N(C)C)cc1)=N\NC(=O)Cc1csc(N)n1	-8.3%	44.7µM*	?	?	-4.2%
Cc1ccc(-c2csc(N/N=C/C=C/c3ccccc3)n2)cc1	-11.0%	-10.1%	-13.2%	-33.7%[57.1 µM]	-9.1%
COc1cccc(/C=N/Nc2ncnc3c2[nH]c2ccc(C)cc23)c1OC	14.5%	56.2µM*	-35.2%	?	nt
Cc1nc(CC(=O)Nc2ccc(C(N)=O)cc2)cs1	25.0%	-3.1%[59 µM]	-16.4%	-4.8%	nt
CCCCN(C)S(=O)(=O)c1cc(-c2nnc3c4ccccc4c(C)nn23)ccc1C	1.4%	1.0%[59 µM]	-10.3%	7.4%	nt
COC(=O)c1ccc(NC(=O)C(=O)NCC(c2cccnc2)N2CCc3ccccc32)cc1 (stereo unspecified)	11.3%	-8.2%[59 µM]	-25.0%	-29.8%	nt
O=C(O)CC1(CC(=O)NCc2cc(F)cc3c2OCOC3)CCCCC1	36.2%	-0.5%	-0.3%	?	-16.2%
COc1ccc(CCC(=O)NNC(=O)Nc2cccc(Cl)c2)cc1	53.5%	7.7%	-8.3%	-17.2%	nt
Cn1cc(/C=N/NC(=O)c2cc3cc(Br)ccc3o2)c2ccccc21	35.8%	50.1µM*	-9.4%	3.2%	nt
COCCNC(=O)c1onc(CSc2ccc(F)c(F)c2)c1C(=O)NCCOC	57.2%	nt	-3.5%	nt	nt
COc1cc(/C=N/NC(=O)c2cccc(S(=O)(=O)N3CCCC3)c2)cc(OC)c1O	14.4%	14.1µM*	-9.7%	10.0%	-5.5%
CC(C)(C)c1cc[n+](/C(C(=S)Nc2ccccc2F)=C(/[O-])c2ccc3c(c2)OCCO3)cc1	-21.1%	?	?	35.5µM*	nt
Cc1ccc(Cl)cc1N1CCN(C(=O)C2CCN(S(=O)(=O)Cc3ccccc3)CC2)CC1	25.1%	?	-3.6%	2.4%	nt
O=S(=O)(c1ccccc1)c1nc(-c2ccccc2)oc1N1CCN(c2cccc(Cl)c2)CC1	-5.4%	-22.3%[59 µM]	-27.8%	-32.8%	nt
CCc1ccc(CNC(=O)c2cccc(-n3cnc4cccnc43)c2C)cc1	36.8%	-1.5%[59 µM]	-0.3%	-13.3%	nt
Cc1nnc(N2CCN(c3cccc(C(F)(F)F)c3)CC2)c2c1nnn2Cc1ccccc1	34.3%	8.4%[59 µM]	-12.3%	0.8%	nt
Nc1ccc(Br)c2c1C(=O)c1ccccc1C2=O	?	3.7%[0.0925 µM]	?	10µM*	?
SMILES	HP1b chromo inh	G9a inh	JMJD2A Tudor inh	BAZ2B block	L3MBTL1 inh
COc1ccc(Cn2nnc3c(=O)[nH]c(C(=O)NCCc4ccc(F)cc4)nc32)cc1OC	12.2%	-10.5%[59 µM]	79.4µM*	-1.0%	2.7%
CC1CCCN(C(=O)c2cccc(S(=O)(=O)N3CCCC3)c2)C1 (stereo unspecified)	44.2%	-6.8%[12.7 µM]	-18.5%	0.1%	4.7%
COc1ccc(CN2C(=O)/C(=C/c3ccc(-c4ccc(Cl)c(C(=O)O)c4)o3)SC2=S)cc1	nt	31.6µM*	nt	?	nt
Cc1cc(C)c2sc(N(CCN(C)C)C(=O)CCS(=O)(=O)c3ccccc3)nc2c1	5.6%	39.8µM*	?	-27.7%	nt
CC(=O)N1CCN(c2ccc(NC(=O)/C=C/c3ccccc3)cc2)CC1	34.5%	18.9%[59 µM]	-14.0%	-8.1%	22.7%
CC1CCCC(NC(=O)CCC(=O)NCc2ccccc2)C1C (stereo unspecified)	44.2%	13.6%	-11.3%	-4.5%	4.5%
CN(CC(=O)Nc1cccc(F)c1)C(=O)c1ccccc1Cc1ccccc1	-1.6%	3.1%	-27.4%	-4.4%	-7.9%
CCn1c(C)cs/c1=N\C(=S)Nc1ccccc1C	-16.8%	?	?	39.8µM*	-25.1%
Cc1ccsc1CCN1C(=O)N(c2ccc(F)cc2)C(=O)C1CC(=O)Nc1ccccc1 (stereo unspecified)	28.8%	4.3%[59 µM]	-22.2%	-15.8%	nt
CCS(=O)(=O)Nc1ccc(C2=NN(C(=O)c3ccco3)C(c3cccs3)C2)cc1 (stereo unspecified)	20.3%	-4.3%	-20.8%	-21.4%	nt
S=C(NC1CC1)NC1CCCc2ccccc21 (stereo unspecified)	28.1%	12.9%[59 µM]	?	56.2µM*	nt
CC(C)OCCCn1c(=S)[nH]c2ncccc2c1=O	-6.4%	50.1µM*	?	-7.0%	-2.3%
C/C(=N/NC(=O)COc1cc(C)ccc1C(C)C)C(=O)O	50.8%	?	-19.6%	-3.0%	nt
Nc1nccc(/C=C/c2c(Cl)cccc2Cl)n1	17.7%	-11.0%	-0.4%	-16.6%	-7.3%
CC(C)(C)c1ccc(/C=N/NC(=S)NCc2ccccc2)cc1	23.6%	23.7%[59 µM]	-13.6%	-0.3%	-4.1%
N#CC1(NC(=O)COc2cc(F)ccc2[N+](=O)[O-])CCCCC1	26.2%	?	0.0%	13.2%	-2.1%
COc1ccccc1OCCNc1nc2c(c(=O)n(C)c(=O)n2C)n1C	-20.8%	18.6%[59 µM]	22.4µM*	11.8%	2.2%
COc1cccc(C(=O)Nc2nc3nc(C)c(C)c(=O)n3[nH]2)c1	18.7%	?	89.1µM*	?	nt
O=C(c1ccc(Cl)c(S(=O)(=O)N2CCCCC2)c1)N1CCN(c2ccccc2)CC1	-6.4%	-3.9%	-33.8%	-28.3%	nt
COC(=O)CC1C(=O)NCCN1C(=O)CSc1nnc(Nc2ccc(C)cc2)s1 (stereo unspecified)	35.7%	39.8µM*	-1.0%	7.9%	nt
Cc1ccc(S(=O)(=O)Nc2ccc3ccccc3c2[N+](=O)[O-])cc1	-11.0%[57 µM]	nt	-29.7%	nt	nt
COC(=O)c1ccc(COc2ccccc2/C=C/C(=O)c2ccc(OCC(=O)O)cc2)cc1	-3.0%	50.1µM*	-23.4%	?	nt
O=C(CSc1ccc2nnc(-c3cccc(F)c3)n2n1)NCc1ccco1	8.5%	-8.9%	-29.5%	-34.8%	-2.1%
CCc1ccccc1N(CC(=O)O)S(C)(=O)=O	15.8%	7.3%[59 µM]	-32.5%	?	-11.6%[11.4 µM]
COc1ccc(C(=O)N2CCN(c3ncccn3)CC2)cc1	23.0%	12.5%	-17.8%	3.6%	nt
NCC1CCC(N)C(O[C@@H]2C(O)[C@H](O[C@H]3OC(CO)C(O)C(N)C3O)[C@@H](N)C[C@H]2N)O1 (stereo partly specified)	nt	-3.0%[2.33 µM]	nt	nt	nt
